Where “and” joins values, the source holds several entries; their conditions need not be identical. Identical values can stand only once. Inconclusive results are not listed. Calls of active or inactive are those of the source. Unless noted, no rule for the calls is given here.

The nature of assay [1]: liver-stage malaria parasite load reduction – cell-based, known kinase inhibitor set, luminescence, hepatoma host viability (AID 624392).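 Also: infected cells incubated roughly two days before readout.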 To be noted: Plasmodium liver stage in hepatoma cells, luciferase luminescence, concentration not given here; liver cell % of control: measured here: host liver cell viability; parasite % of control: stronger effect = lower value.
A short description of assay [2]: altered dexamethasone sensitivity, NF-kB reporter, cell-based, luciferase, IL-1B stimulus (AID 624486).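 As to percent of negative control (+Dex): 100% = mean signal of vehicle control wells on the plate.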 The conditions noted are these: IL-1B + dexamethasone, luminescence; percent of negative control (+Dex): actives lie on both sides, concentration not given here; z-score: measured here: IL-1B alone, no Dex.
A short description of assay [3]: C. elegans survival during P. aeruginosa infection – whole organism (AID 651566).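 Also: tested at 14 µM; sign flipped so higher z means a lower ratio.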 The conditions noted are these: C. elegans killed by P. aeruginosa, survival ratio.
Assay [4] in a line: pro-inflammatory signaling induction in mouse macrophages – cell-based, murine, luminescence (AID 652131). The conditions noted are these: murine macrophage pro-inflammatory reporter, stronger effect = higher value.
Assay [5] concerns the target Cellular tumor antigen p53 (Homo sapiens) (UniProt P04637). Description: GFP-p53 level modulators in HPV16+ cells – imaging, known kinase inhibitor set, EGFP/DsRed ratio (AID 1053116).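 Also: cells exposed to compounds for 24 h at 37 °C before reading.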 The conditions noted are these: GFP-p53 stability, stronger effect = higher value; EGFP object count: measured here: GFP-p53 positive objects count.
Assay [6] is described as follows: inducers of IRF3 signaling, differentiated THP-1 – cell-based, PMA-stimulated THP-1, luminescence (AID 1053176). To be noted: PMA-differentiated THP-1, IRF3 reporter luminescence; stronger effect = higher value.
Assay [7] in a line: MELAS cybrid and Rieske KO viability enhancers – cell-based, MELAS cybrids, Rieske KO mouse fibroblasts, CellTiter-Glo, primary screen (AID 1508586;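 active = mean z-score across replicates of 1.96 or higher in either the MELAS or the Rieske mutant cell line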;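 also: z relative to plate mean and SD of compound and empty wells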). The conditions noted are these: low glucose.
Assay [8] can be described thus: viability loss with induced miR-34 in A549 – imaging, A549 dox-inducible miR-34, nuclei and caspase counts, primary screen (AID 1347080;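 active = compounds whose cell count with miR-34 switched on is under 0.7 times the count with it off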). The conditions noted are these: A549 miR-34 inducible, Hoechst nuclei count, 48 h.
Assay [9] can be described thus: galactose survival enhancers in mitochondrial complex I cybrids – cell-based, galactose medium, ATP luminescence, primary screen (AID 1645843;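 active = z-score of at least 1.8 in each of two replicates, scored against plate mean and spread of sample wells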;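 also: positive z means more ATP and so rescue of galactose-driven cybrid death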). The conditions noted are these: complex I mutant cybrid cells, 72 h, stronger effect = higher value.
Assay [10] in a line: viability loss in pontine glioma line – cell-based, SU-DIPG-XIII, MIPE4.0, CellTiter-Glo, qHTS, dose response (AID 1347061; cut-off not given, nearly all actives have AC50 up to about 37 µM;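 also: cells exposed to compound for 48 hours before readout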). The conditions noted are these: CellTiter-Glo ATP luminescence.
Assay [11] is described as follows: viability loss in pontine glioma line – cell-based, JHH-DIPG-1, MIPE4.0, CellTiter-Glo, qHTS, dose response (AID 1347062; cut-off not given, nearly all actives have AC50 up to about 27 µM). The conditions noted are these: JHH-DIPG-1 viability, CellTiter-Glo ATP luminescence. Background: In ATP-based viability assays light output follows the ATP content of the culture.
Assay [12] is described as follows: viability loss in pontine glioma line – cell-based, SU-DIPG-XXV, MIPE5.0, CellTiter-Glo, qHTS, dose response (AID 1347065; cut-off not given, nearly all actives have AC50 up to about 26 µM;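 also: cells exposed to compound for 48 hours before ATP readout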). To be noted: CellTiter-Glo ATP luminescence.
Assay [13] in a line: growth inhibition of DIPG cells – cell-based, MIPE4.0 library, CellTiter-Glo luminescence, qHTS (AID 1347066; cut-off not given, nearly all actives have AC50 up to about 30 µM;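 also: cells exposed to compound for 48 hours before readout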). The conditions noted are these: SU-DIPG-VI viability, CellTiter-Glo ATP luminescence.
Assay [14] is described as follows: JHH-DIPG-1 glioma cell viability, MIPE5.0 library, CellTiter-Glo luminescence, qHTS (AID 1347067; cut-off not given, nearly all actives have AC50 up to about 26 µM;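 also: cells exposed to compound for 48 hours before readout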). To be noted: JHH-DIPG-1 glioma viability, CellTiter-Glo ATP luminescence.
A short description of assay [15]: growth inhibition of DIPG cells – cell-based, MIPE5.0 library, qHTS (AID 1347068; cut-off not given, nearly all actives have IC50 up to about 30 µM). To be noted: SU-DIPG-XXV viability. (Quantitative high-throughput screening tests each substance at several concentrations.)
Assay [16] can be described thus: P. berghei load reduction in hepatocytes – cell-based, HepG2, luciferase luminescence, HepG2 viability, primary screen (AID 624349; in the data active = parasite load remaining mostly below about 12%, no sharp cut-off; inactive = mostly above about 10%;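 also: 100% = mean of DMSO negative control wells on the same plate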). To be noted: P. berghei liver stage in HepG2, luciferase luminescence, concentration not given here; parasite load remaining: stronger effect = lower value; viability: measured here: HepG2 viability without parasites.
[17] abbreviates: MELAS cybrid survival, CellTiter-Glo 48 h, stronger effect = higher value.
[18] abbreviates: Rieske KO mouse fibroblast survival, CellTiter-Glo 72 h.
Setting [19] is: stronger effect = lower value, cell number ratio, induced over uninduced.
[20] abbreviates: measured here: relative caspase fold change +Dox/-Dox.
Setting [21] is: measured here: total cells with miR-34 induction, stronger effect = lower value.
Setting [22] is: measured here: total cells without miR-34 induction.

Sequence of Cellular tumor antigen p53 (Homo sapiens) (P04637 whole entry, looked up): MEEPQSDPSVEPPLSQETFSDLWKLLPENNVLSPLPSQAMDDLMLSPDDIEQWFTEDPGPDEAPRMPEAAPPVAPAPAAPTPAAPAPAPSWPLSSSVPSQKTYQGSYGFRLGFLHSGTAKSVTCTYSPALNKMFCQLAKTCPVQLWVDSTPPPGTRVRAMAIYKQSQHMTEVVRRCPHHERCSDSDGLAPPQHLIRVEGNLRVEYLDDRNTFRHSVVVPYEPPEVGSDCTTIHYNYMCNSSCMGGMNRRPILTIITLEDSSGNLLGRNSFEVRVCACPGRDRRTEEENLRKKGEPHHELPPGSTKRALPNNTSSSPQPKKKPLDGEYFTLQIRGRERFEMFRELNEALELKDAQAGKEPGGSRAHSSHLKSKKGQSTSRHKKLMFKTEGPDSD

Regarding `CC1=C(C(=O)Nc2ccc3[nH]ncc3c2)C(c2ccc(F)cc2)N=C(c2ccc(C(F)(F)F)nc2)N1` (stereo not given), the liver cell % of control in [1] was 102%. Also, the parasite % of control in [1] is 138% (inactive). Further, in [2], the percent of negative control (+Dex) was 86% (inactive). Moreover, the z-score in [2] is -1.21; in assay [3], 0.02 (inactive); in assay [4], 0.13 (inactive); in assay [7] (setting [17]), -0.75 (inactive); in [7] (setting [18]), -0.3. Also, the EGFP object count in [5] is 2. For the same compound, the EGFP/DsRed ratio in [5] was 0.0614 (inactive). Besides, the fraction signal in [6] is -0.004 (inactive).
Regarding `N#Cc1c(NC(=O)c2ccccc2F)sc2c1CCCC2`, the liver cell % of control in assay [1] came out at 160%. Also, in [1], the parasite % of control is 60.7% (inactive). Besides, in assay [2], the percent of negative control (+Dex) is 282% (active). Moreover, the z-score in assay [2] was 14.4; in [3] it was 0.24 (inactive); in assay [4] it was 2.53 (inactive); in assay [7] (setting [17]) it was 0.104 (inactive) and 0.195 (inactive); in [7] (setting [18]), -0.249 and 0.00256; in assay [9], 0.305 (inactive). For the same compound, the EGFP object count in assay [5] is 0. In assay [5], the EGFP/DsRed ratio is 0 (inactive). The fraction signal in [6] was -0.0035 (inactive). The results for the fold change in [8] (setting [19]) and in assay [8] (setting [20]) were 0.993 (inactive) and 0.12, respectively. The cell count in assay [8] (setting [21]) stood at 5190; in assay [8] (setting [22]) it was 5220.
The compound `COC(=O)Nc1nc2ccc(Oc3ccc(NC(=O)Nc4cc(C(F)(F)F)ccc4F)cc3)cc2s1` displayed a liver cell % of control in assay [1] of 100%. For the same compound, the parasite % of control in assay [1] was 360% (inactive). In assay [2], the percent of negative control (+Dex) is 120% (inactive). Also, the z-score in assay [2] was -1.24; in assay [3], -0.21 (inactive); in assay [4], -0.073 (inactive); in assay [7] (setting [17]) it was -0.628 (inactive); in assay [7] (setting [18]) it was -0.719. Further, the EGFP object count in assay [5] amounted to 18.5. Further, the EGFP/DsRed ratio in assay [5] was 0.414 (inactive). Besides, the fraction signal in assay [6] was 0 (inactive).
Turning to `CN(C)C(=O)O[C@H]1CN[C@H](C#Cc2cc3ncnc(Nc4ccc(OCc5cccc(F)c5)c(Cl)c4)c3s2)C1`, in assay [1], the liver cell % of control is 97.6%. Besides, the parasite % of control in [1] is 127% (inactive). Besides, in assay [2], the percent of negative control (+Dex) is 92% (inactive). Besides, the z-score is -0.215 in assay [2]; 0.225 (inactive) in assay [3]; -0.738 (inactive) in assay [4]; -0.153 (inactive) in [7] (setting [17]); -0.193 in assay [7] (setting [18]). Besides, in assay [5], the EGFP object count came to 2. Further, the EGFP/DsRed ratio in [5] was 0.131 (inactive). The fraction signal in assay [6] is 0.001 (inactive).
Take `Cn1c(=O)c(Oc2ccc(F)cc2F)cc2cnc(NC3CCOCC3)nc21`: in assay [2], the percent of negative control (+Dex) is 102% (inactive). Further, the z-score in assay [2] was -0.045. For the same compound, the EGFP object count in [5] is 4. Besides, in assay [5], the EGFP/DsRed ratio was 0.0482 (inactive). In [6], the fraction signal is -0.007 (inactive). Also, the compound was called inactive in assay [10], in assay [11], in [12], in assay [13], in assay [14] and in assay [15].
Take `COc1ccc(COc2ccc(Cc3cnc(N)nc3N)cc2OC)cc1`: the parasite load remaining in assay [16] is 13.9% (inactive). Further, the viability (commonly the share of living cells, or the viability signal relative to a control) in assay [16] amounted to 98.2%. In addition, in [1], the liver cell % of control worked out at 99.1%. The parasite % of control in assay [1] is 45.5% (inactive). In addition, in assay [2], the percent of negative control (+Dex) is 90% (inactive). Also, the z-score is -0.44 in [2]; -0.075 (inactive) in assay [3]; 1.35 (inactive) in assay [4]; -0.29 (inactive) and -0.397 (inactive) in assay [7] (setting [17]); -0.126 and -1.03 in assay [7] (setting [18]). The EGFP object count in assay [5] came out at 4.5. Further, the EGFP/DsRed ratio in assay [5] was 0.0511 (inactive). The fraction signal in [6] is -0.003 (inactive). Further, the result in assay [12], in assay [14] and in [15] was inactive. The fold change in assay [8] (setting [19]) was 0.931 (inactive); in assay [8] (setting [20]), 0.609. Further, the cell count was 7300 in assay [8] (setting [21]) and 7840 in [8] (setting [22]).
